# Measured values reported in ChEMBL document CHEMBL1961873, “Compounds: GSK PKIS; Assays: Nanosyn kinase panel” (2012).
# How the values were obtained:
# [1] = biological target: T1, Tyrosine-protein kinase ITK/TSK (Homo sapiens) (UniProt Q08881); settings: at 1 µM;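 also: values are mean percent inhibition of ITK from the GSK PKIS screen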
# T1 sequence (whole entry): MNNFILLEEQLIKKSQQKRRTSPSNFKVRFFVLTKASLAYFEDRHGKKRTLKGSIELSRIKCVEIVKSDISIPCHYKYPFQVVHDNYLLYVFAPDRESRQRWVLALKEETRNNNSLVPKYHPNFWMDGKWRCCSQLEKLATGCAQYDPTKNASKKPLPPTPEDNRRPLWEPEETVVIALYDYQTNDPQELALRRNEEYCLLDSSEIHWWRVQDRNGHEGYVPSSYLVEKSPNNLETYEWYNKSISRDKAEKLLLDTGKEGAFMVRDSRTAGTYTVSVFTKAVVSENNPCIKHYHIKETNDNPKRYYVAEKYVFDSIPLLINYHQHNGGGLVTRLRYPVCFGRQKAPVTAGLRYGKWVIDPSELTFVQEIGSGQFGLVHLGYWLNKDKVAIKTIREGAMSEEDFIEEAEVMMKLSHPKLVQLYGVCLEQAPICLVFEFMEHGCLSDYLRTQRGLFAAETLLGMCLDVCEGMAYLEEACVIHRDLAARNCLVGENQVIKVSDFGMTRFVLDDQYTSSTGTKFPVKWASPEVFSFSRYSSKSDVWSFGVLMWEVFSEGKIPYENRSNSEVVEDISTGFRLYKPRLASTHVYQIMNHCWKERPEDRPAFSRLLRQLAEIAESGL
# [2] = biological target: Tyrosine-protein kinase JAK1 (Homo sapiens) (UniProt P23458); settings: at 0.1 µM
# [3] = biological target: Tyrosine-protein kinase JAK1 (Homo sapiens) (UniProt P23458); settings: at 1 µM
# [4] = biological target: Tyrosine-protein kinase JAK2 (Homo sapiens) (UniProt O60674); settings: at 0.1 µM
# [5] = biological target: Tyrosine-protein kinase JAK2 (Homo sapiens) (UniProt O60674); settings: at 1 µM
# [6] = biological target: T2, Tyrosine-protein kinase JAK3 (Homo sapiens) (UniProt P52333); settings: at 0.1 µM
# T2 sequence (whole entry): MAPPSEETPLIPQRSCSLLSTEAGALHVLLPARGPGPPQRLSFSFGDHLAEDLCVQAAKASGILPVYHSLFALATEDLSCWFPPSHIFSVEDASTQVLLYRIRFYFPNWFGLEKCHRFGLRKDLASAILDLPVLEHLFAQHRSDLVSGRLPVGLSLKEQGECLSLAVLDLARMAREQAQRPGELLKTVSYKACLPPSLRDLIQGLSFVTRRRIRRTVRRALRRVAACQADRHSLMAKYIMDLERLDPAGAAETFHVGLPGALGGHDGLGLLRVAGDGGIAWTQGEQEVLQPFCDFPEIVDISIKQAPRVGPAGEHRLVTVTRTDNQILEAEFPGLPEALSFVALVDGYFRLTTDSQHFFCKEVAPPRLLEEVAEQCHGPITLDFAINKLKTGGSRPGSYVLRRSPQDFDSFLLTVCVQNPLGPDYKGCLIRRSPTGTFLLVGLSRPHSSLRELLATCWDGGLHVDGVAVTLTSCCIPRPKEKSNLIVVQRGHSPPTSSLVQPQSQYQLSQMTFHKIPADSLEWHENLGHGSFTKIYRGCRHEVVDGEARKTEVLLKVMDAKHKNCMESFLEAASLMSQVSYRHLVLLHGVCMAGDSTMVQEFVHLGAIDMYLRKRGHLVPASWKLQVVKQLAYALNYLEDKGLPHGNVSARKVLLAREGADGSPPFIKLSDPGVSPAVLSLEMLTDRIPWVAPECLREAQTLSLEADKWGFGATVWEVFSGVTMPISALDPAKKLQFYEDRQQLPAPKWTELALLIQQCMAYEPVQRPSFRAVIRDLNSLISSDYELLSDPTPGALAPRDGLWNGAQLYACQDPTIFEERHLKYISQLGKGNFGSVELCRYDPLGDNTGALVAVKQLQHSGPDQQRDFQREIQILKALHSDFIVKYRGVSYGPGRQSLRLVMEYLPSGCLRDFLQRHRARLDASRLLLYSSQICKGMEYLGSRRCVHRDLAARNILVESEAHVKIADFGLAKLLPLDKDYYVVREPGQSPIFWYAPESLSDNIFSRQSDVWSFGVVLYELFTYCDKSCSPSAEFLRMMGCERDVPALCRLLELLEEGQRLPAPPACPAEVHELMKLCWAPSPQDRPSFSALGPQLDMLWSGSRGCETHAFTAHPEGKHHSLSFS
# [7] = biological target: T2, Tyrosine-protein kinase JAK3 (Homo sapiens); settings: at 1 µM
# [8] = biological target: Vascular endothelial growth factor receptor 2 (Homo sapiens) (UniProt P35968); settings: at 0.1 µM
# [9] = biological target: Vascular endothelial growth factor receptor 2 (Homo sapiens) (UniProt P35968); settings: at 1 µM
# [10] = biological target: Mast/stem cell growth factor receptor Kit (Homo sapiens) (UniProt P10721); settings: at 0.1 µM
# [11] = biological target: Mast/stem cell growth factor receptor Kit (Homo sapiens) (UniProt P10721); settings: at 1 µM
# [12] = tested on: Mast/stem cell growth factor receptor Kit (Homo sapiens), P10721 [D816V]; settings: at 0.1 µM
# [13] = tested on: Mast/stem cell growth factor receptor Kit (Homo sapiens), P10721 [D816V]; settings: at 1 µM
# [14] = tested on: Mast/stem cell growth factor receptor Kit (Homo sapiens), P10721 [T670I]; settings: at 0.1 µM
# [15] = tested on: Mast/stem cell growth factor receptor Kit (Homo sapiens), P10721 [T670I]; settings: at 1 µM
# [16] = tested on: Mast/stem cell growth factor receptor Kit (Homo sapiens), P10721 [V560G]; settings: at 0.1 µM
# [17] = tested on: Mast/stem cell growth factor receptor Kit (Homo sapiens), P10721 [V560G]; settings: at 1 µM
# [18] = biological target: Tyrosine-protein kinase Lck (Homo sapiens) (UniProt P06239); settings: at 0.1 µM
# [19] = biological target: Tyrosine-protein kinase Lck (Homo sapiens) (UniProt P06239); settings: at 1 µM
# [20] = biological target: Leukocyte tyrosine kinase receptor (Homo sapiens) (UniProt P29376); settings: at 0.1 µM
# Sequence of Leukocyte tyrosine kinase receptor (Homo sapiens) (P29376 whole entry): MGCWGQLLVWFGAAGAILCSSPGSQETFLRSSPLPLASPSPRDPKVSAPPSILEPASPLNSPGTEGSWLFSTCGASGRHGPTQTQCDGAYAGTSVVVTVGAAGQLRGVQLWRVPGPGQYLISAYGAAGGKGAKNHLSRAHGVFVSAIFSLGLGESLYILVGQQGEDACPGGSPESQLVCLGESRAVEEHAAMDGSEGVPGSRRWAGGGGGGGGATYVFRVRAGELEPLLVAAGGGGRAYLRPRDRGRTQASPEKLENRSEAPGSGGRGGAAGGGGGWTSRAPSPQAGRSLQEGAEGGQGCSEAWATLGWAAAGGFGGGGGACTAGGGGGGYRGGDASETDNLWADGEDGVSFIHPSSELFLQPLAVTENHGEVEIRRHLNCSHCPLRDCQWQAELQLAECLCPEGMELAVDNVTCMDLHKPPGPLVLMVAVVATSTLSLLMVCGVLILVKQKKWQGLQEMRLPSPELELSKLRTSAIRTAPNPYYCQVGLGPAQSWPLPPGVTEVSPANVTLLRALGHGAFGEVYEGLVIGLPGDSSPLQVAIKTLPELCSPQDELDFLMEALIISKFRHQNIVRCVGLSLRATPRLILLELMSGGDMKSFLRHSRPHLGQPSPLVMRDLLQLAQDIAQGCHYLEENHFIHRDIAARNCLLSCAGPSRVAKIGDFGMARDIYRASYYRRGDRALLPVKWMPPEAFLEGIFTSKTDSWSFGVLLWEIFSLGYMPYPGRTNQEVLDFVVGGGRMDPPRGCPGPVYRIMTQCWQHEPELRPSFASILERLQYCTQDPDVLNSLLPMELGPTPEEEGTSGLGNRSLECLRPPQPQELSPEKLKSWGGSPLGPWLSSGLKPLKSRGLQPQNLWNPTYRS
# Sequence of Tyrosine-protein kinase JAK2 (Homo sapiens) (O60674 whole entry): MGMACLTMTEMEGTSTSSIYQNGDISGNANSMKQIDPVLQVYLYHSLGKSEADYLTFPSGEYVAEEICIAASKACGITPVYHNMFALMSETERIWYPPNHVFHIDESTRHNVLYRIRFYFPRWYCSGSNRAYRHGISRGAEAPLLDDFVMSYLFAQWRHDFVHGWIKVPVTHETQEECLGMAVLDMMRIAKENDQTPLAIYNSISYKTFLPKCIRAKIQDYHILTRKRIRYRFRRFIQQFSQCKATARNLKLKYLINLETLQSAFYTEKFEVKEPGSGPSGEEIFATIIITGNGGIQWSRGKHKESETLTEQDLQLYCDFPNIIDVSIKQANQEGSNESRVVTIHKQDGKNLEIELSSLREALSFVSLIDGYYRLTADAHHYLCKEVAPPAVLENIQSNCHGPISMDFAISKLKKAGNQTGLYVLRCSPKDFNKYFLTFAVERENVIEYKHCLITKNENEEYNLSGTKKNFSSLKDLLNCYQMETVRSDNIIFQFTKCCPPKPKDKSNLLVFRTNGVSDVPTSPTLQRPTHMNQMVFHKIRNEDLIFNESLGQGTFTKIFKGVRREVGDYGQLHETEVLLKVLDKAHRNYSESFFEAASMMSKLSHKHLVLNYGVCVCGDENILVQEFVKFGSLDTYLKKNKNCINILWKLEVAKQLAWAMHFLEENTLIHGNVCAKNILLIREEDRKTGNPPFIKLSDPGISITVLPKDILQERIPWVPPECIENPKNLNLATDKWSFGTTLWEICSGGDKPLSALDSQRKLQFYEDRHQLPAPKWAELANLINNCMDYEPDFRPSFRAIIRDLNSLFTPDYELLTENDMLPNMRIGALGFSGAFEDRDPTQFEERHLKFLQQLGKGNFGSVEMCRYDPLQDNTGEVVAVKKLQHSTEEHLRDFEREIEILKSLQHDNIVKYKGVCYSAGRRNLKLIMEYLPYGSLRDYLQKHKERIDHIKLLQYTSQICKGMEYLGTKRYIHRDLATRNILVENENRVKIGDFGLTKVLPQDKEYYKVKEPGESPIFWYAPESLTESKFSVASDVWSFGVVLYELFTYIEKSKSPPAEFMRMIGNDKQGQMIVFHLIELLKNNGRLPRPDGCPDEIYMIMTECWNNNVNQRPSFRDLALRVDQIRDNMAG
# Sequence of Mast/stem cell growth factor receptor Kit (Homo sapiens) (P10721 whole entry): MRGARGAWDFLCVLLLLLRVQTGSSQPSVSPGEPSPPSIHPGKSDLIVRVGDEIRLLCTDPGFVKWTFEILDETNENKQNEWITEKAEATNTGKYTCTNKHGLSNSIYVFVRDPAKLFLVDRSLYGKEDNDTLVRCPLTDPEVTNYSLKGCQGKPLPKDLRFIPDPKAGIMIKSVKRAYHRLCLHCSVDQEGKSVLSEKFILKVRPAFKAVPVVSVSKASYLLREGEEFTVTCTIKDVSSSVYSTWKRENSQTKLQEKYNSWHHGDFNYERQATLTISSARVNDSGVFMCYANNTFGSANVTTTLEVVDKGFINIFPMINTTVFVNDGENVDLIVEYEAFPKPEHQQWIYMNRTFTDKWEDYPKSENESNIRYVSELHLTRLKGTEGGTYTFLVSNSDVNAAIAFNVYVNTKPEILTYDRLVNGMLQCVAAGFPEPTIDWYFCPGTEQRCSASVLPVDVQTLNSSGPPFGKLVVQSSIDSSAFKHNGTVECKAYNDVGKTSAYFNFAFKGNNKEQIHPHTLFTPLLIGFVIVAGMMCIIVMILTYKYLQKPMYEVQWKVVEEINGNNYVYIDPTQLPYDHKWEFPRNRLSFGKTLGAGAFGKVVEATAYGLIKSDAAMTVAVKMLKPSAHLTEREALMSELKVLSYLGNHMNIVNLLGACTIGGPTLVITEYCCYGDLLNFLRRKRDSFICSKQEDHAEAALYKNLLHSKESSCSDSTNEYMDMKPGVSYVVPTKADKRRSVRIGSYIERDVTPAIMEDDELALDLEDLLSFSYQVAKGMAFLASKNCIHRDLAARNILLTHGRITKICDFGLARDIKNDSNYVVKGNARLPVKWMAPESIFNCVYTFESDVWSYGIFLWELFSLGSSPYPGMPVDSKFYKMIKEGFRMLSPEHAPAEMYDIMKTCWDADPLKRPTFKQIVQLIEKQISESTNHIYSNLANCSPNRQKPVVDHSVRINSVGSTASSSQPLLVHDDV
# Sequence of Mast/stem cell growth factor receptor Kit (Homo sapiens), P10721 [T670I] (P10721 whole entry T670I): as the sequence (P10721 whole entry) above, with T670I counted along it
# Sequence of Tyrosine-protein kinase JAK1 (Homo sapiens) (P23458 whole entry): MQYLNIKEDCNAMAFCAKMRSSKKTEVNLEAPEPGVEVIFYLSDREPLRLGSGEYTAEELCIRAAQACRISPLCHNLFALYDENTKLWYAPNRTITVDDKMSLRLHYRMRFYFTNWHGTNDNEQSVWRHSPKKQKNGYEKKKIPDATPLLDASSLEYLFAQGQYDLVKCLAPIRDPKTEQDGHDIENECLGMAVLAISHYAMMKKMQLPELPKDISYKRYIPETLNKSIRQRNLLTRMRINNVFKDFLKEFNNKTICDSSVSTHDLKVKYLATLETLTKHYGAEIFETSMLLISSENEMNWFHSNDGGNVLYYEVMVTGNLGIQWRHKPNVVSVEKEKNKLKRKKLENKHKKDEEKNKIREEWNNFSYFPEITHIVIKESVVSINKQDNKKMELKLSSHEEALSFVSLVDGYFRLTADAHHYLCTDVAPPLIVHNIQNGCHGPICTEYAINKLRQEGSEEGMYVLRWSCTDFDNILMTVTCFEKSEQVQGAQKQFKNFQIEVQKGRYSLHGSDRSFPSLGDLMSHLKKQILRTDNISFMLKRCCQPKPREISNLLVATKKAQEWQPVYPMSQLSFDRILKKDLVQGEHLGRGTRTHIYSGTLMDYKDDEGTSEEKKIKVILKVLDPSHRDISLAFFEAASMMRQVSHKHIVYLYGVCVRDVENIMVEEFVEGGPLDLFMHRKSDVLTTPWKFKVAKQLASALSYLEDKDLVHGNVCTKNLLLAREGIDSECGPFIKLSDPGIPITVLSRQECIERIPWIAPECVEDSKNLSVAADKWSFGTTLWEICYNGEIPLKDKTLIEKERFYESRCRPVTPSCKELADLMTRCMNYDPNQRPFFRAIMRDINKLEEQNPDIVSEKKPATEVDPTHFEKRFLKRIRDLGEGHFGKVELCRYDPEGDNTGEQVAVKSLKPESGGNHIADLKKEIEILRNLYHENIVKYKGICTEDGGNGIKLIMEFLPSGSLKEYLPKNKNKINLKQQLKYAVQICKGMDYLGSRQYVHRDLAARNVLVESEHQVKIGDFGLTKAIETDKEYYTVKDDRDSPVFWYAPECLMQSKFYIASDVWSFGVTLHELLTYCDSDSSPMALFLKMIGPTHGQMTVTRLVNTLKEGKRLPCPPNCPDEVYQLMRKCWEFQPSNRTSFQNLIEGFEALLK
# Sequence of Mast/stem cell growth factor receptor Kit (Homo sapiens), P10721 [V560G] (P10721 whole entry V560G): as the sequence (P10721 whole entry) above, with V560G counted along it
# Sequence of Mast/stem cell growth factor receptor Kit (Homo sapiens), P10721 [D816V] (P10721 whole entry D816V): as the sequence (P10721 whole entry) above, with D816V counted along it
# Sequence of Tyrosine-protein kinase Lck (Homo sapiens) (P06239 2-509 limits assumed): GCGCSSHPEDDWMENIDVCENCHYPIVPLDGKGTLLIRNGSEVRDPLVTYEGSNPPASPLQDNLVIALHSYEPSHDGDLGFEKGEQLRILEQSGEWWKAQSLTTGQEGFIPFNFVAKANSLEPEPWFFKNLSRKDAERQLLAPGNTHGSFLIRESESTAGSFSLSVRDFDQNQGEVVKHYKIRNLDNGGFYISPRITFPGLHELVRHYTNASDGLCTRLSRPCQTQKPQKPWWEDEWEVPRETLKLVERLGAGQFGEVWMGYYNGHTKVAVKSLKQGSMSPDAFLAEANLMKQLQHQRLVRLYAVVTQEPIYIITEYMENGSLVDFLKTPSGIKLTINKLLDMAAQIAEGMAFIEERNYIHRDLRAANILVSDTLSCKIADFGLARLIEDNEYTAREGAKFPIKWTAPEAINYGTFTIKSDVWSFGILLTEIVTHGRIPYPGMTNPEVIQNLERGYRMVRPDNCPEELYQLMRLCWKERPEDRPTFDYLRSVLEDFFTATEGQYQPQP
SMILES,inhibition [1],inhibition [2],inhibition [3],inhibition [4],inhibition [5],inhibition [6],inhibition [7],inhibition [8],inhibition [9],inhibition [10],inhibition [11],inhibition [12],inhibition [13],inhibition [14],inhibition [15],inhibition [16],inhibition [17],inhibition [18],inhibition [19],inhibition [20]
OCc1ccc(-c2nc(-c3ccccn3)c(-c3ccc4c(c3)OCO4)[nH]2)cc1,2.5%,3.55%,3.24%,2.17%,3.4%,-1.9%,0.74%,7.67%,6.53%,13.1%,3.32%,4.26%,1.86%,3.18%,0.71%,-1.45%,2.83%,4.57%,6.53%,3.45%
CCOc1nccc2c1nc(-c1nonc1N)n2CC,3.31%,6.31%,18.7%,1.55%,1.18%,0.47%,4.71%,9.84%,23.8%,3.38%,10.2%,-2.27%,3.77%,4.03%,6.04%,4.82%,7.59%,1.92%,3.61%,1.89%
CN(C)c1cc2c(Nc3ccc4c(cnn4Cc4ccccc4)c3)ncnc2cn1,0.99%,3.23%,-0.82%,0.91%,2.18%,-0.53%,0.54%,4.41%,18.2%,3.49%,3.38%,4.89%,2.07%,3.06%,-0.32%,-2.8%,2.75%,5.16%,22.6%,1.81%
COc1ccc(-c2nn3ncccc3c2-c2ccnc(Nc3cccc(C(F)(F)F)c3)n2)cc1,1.39%,2.27%,3.13%,0.53%,0.47%,-3.85%,-0.01%,3.64%,11.1%,3.46%,26.5%,0.93%,3.05%,3.67%,4.13%,-1.16%,7.05%,3.91%,20.3%,2.17%
Cc1cc(O)cc(C)c1/C=C/c1cncc(C(=O)N(C)C)c1,1.94%,4.52%,5.42%,1.7%,3.22%,-0.76%,1.31%,7.06%,12.3%,4.12%,8.58%,0.33%,1.49%,2.61%,1.57%,5.07%,4.85%,3.69%,8.38%,2.93%
N#Cc1c(NC(=O)c2ccccc2F)sc2c1CCCC2,0.32%,0.4%,-1.49%,-0.7%,-1.01%,-1.04%,2.45%,-3.31%,-0.36%,-4.4%,-1.43%,-1.25%,-3.62%,-0.75%,0.26%,2.34%,2.89%,0.15%,4.08%,-1.29%
Cc1cc(Cl)cc2c1NC(=O)C2=NNc1ccc(S(N)(=O)=O)cc1,1.14%,2.03%,12.7%,-0.3%,0.42%,-0.31%,0.84%,1.84%,4.19%,–,12.9%,4.18%,-3.52%,2.4%,3.29%,2.2%,7.35%,1.9%,1.89%,2.82%
COc1cc(Nc2nccc(-c3cnn4ncccc34)n2)cc(OC)c1,11.8%,4.49%,22.9%,1.89%,36.4%,7.71%,60.5%,14.8%,63.8%,96.2%,97.3%,1.93%,9.04%,80.7%,98.1%,65.2%,92.5%,2.75%,19.2%,4.41%
COc1cc2ncnc(Nc3ccc(C)c(O)c3)c2cc1OC,1.28%,1.62%,12.6%,1.49%,0.53%,-1.17%,2.14%,75.4%,72%,9.08%,40.5%,44%,88.3%,3.54%,2.94%,5.53%,35.8%,25%,72.2%,6.58%
NS(=O)(=O)c1ccc(Nc2cc(-c3cccc(O)c3)n[nH]2)cc1,4.07%,4.66%,7.23%,1.41%,1.95%,-1.44%,1.25%,9.9%,19.2%,33.2%,83.7%,3.6%,4.78%,4.57%,4.81%,4.28%,25.4%,1.64%,4.8%,2.99%
COc1cccc(-n2ncc3c(N/N=C/c4ccc(C)cc4)ncnc32)c1,3.5%,5.68%,3.83%,1.5%,1.98%,-0.38%,1.11%,6.36%,19.1%,6.06%,10.6%,2.8%,6.2%,0.52%,4.07%,-2.84%,-2.13%,7.28%,21.3%,4.23%
CN(C)CCCn1c(-c2nonc2N)nc2cnccc21,0.92%,4.69%,6.17%,1.25%,0.79%,-1.68%,-0.27%,4.41%,8.24%,2.22%,3.91%,4.66%,–,2.49%,0.58%,-1.36%,-1.19%,2.27%,4.6%,3.86%
COC(=O)Nc1nc2cc(Oc3ccc(NC(=O)Nc4cccc(Br)c4)cc3)ccc2[nH]1,1.87%,5.36%,11.8%,1.09%,3.06%,-0.45%,1.27%,–,–,84.5%,100%,2.97%,4.47%,33%,56.8%,69.5%,86.4%,5%,10.5%,3.48%
CCn1c(-c2nonc2N)nc2c(C#CC(C)(C)O)nc(OCCNC)cc21,0.12%,1.27%,2.83%,2.5%,3.3%,-2.54%,-0.89%,16.2%,64.8%,4.99%,6.66%,4.65%,3.95%,0.61%,3.65%,-4.02%,4.6%,2.55%,2.44%,5.09%
